In the library only some 8.3% were active in any assay of this set; here they are far more common.
SW480 rerep – induces DNA re-replication in SW480 colon adenocarcinoma cells | SW480 DNA re-replication, Hoechst DNA content imaging, 48 h | Potency, µM (top dose mostly 46.1 µM), hits mostly activators | hit rate 1.8% among 340,000; note: nearly all actives have a fitted effect of over 55% in size
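Quantitative HTS format with DMSO vehicle controls; 48 hr drug incubation at 37 C, then 40 min Hoechst staining and scanning imager measurement at 405 nm excitation.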
MCF10A rereplic – induces DNA re-replication in MCF 10a normal breast cells | hit rate 2.9% among 350,000 | Potency, µM (series often up to 46.1 µM), most hits filed as activators | AID 624296 | MCF 10A DNA re-replication, Hoechst nuclear intensity, 48 h; note: nearly all actives have a fitted effect of over 50% in size
RORgamma inh – blocks mouse ROR gamma transcriptional activity; Potency, µM (doses to about 53.6 µM), actives largely listed as inhibitors; Drosophila S2 Gal4-RORgamma UAS-luciferase reporter, 20 h; hit rate 5.4% among 310,000; note: nearly all actives have a fitted effect of over 60% in size
Target sequence (P51450 whole entry, looked up, the tested form may be a part): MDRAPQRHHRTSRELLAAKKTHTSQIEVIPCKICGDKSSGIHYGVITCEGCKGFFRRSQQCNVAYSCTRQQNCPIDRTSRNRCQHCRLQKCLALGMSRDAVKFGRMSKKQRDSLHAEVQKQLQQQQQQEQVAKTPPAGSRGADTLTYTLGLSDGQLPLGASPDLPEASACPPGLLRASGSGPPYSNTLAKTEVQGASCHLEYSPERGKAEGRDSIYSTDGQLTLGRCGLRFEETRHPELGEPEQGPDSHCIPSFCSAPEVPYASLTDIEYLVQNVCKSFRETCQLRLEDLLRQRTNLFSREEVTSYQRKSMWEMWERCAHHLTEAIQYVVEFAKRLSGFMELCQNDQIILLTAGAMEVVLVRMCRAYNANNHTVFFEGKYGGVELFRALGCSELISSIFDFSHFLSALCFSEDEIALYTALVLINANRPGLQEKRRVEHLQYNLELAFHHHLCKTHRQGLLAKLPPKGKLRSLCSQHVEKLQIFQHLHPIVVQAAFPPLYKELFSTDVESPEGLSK
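Compounds are pin-transferred onto Drosophila Schneider cells expressing a copper-inducible Gal4–ROR gamma transactivation domain fusion. After 1 hr, copper sulfate is added to 700 uM final; luciferase is read 20 hr later.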
Giardia killer – kills Giardia lamblia; Giardia lamblia trophozoite viability; activity change, % at 7.66 µM, hits read low; hit rate 0.15% among 340,000; AID 540267; in the data active = activity change below about -80%; inconclusive = between about -30% and that limit;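 note: parasites exposed to compound for two days anaerobically before the ATP read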
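Viability, read as ATP luminescence: trophozoites at 100 cells/well, compound added, 48 hrs anaerobic at 37 deg C, then 15-30 min room-temperature development before reading.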
VP16 counter – counter-screen for ROR gamma inhibitors: Gal4-VP16 reporter. Drosophila S2 Gal4-VP16 UAS-luciferase, luminescence, 20 h. Potency, µM (doses to about 53.6 µM), hits mostly inhibitors. AID 2546. hit rate 3.5% among 310,000;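 note: Gal4-VP16 expression switched on by copper sulfate through the metallothionein promoter; nearly all actives have a fitted effect of over 50% in size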
BCR signal inh – inhibitors of chronic active B-cell receptor signaling. ABC-DLBCL IkBa-CBG/CBR reporter, luminescence ratio, 4 h. Potency, µM (doses to about 46.1 µM), hits mostly inhibitors. hit rate 0.05% among 340,000; active = well fitted inhibition curve with a large enough effect in the signal ratio, with a control signal flat, not every such curve was filed as active; inconclusive = small, poorly fitted or top-dose-only effect, or effect the other way, or a change in a side signal; the % refers to the signal ratio
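TMD8 human ABC-DLBCL cells with doxycycline-inducible IκBα–green luciferase fusion and unfused red luciferase, in 0.5% FBS medium; compounds up to 46 uM, 4 h at 37C. Green/red luminescence ratio, filter-overlap corrected, fitted to concentration-response curves.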
Hits are given with their value; i = inactive; ? = inconclusive; nt = not tested or not shown; [ ] = another dose, or the depositor's remark. Unless noted, calls come from the whole dose curve; as a rule, active = well fitted curve in the direction sought with a large enough effect; inconclusive = small, poorly fitted or top-dose-only effect, or another doubt; inactive = no such curve, though single readings can be large; an effect the other way counts as inactive or inconclusive.

SMILES	SW480 rerep	MCF10A rereplic	RORgamma inh	Giardia killer	VP16 counter	BCR signal inh
COc1ccc(-c2sc3cc4c(cc3c2C#CCO)OCO4)cc1	?	?	nt	i	nt	?
Cc1cccc(NC(=S)N2CCN(c3ccccc3)CC2)c1	i	i	10µM	i	?	i
COc1cnc(-c2ccccn2)nc1Sc1ccc(F)cc1	i	i	i	i	3.5µM	i
CC(=O)N1N=C(C)CC1c1ccc(OCc2ccccc2)cc1 (centres undefined)	i	i	?	i	i	?
Cc1nc(N2CCN(C)CC2)c2nnn(Cc3ccccc3)c2n1	nt	nt	nt	i	nt	nt
Fc1ccccc1/C=C/c1ccc2ccccc2n1	i	i	i[10 µM]	i	?	?
COc1ccc(C(=O)NC(=S)Nc2cc3oc4ccccc4c3cc2OC)cc1	i	i	?	i	i	i
CCC(=O)N1CCC(NC(=O)Nc2ccc(OC(F)(F)F)cc2)CC1	i	i	nt	i	nt	i
O=C(CNC(=O)c1ccc(Cl)cc1)OCn1nnc2ccccc2c1=O	i	i	nt	i	nt	i
CC(C)CN1C(=O)c2ccc(C(=O)Nc3ccccn3)cc2C1=O	i	i[0.0737 µM]	i	?	i	?
Cc1cc2c(c(C)c1Cl)C(c1ccc3c(c1)OCO3)CC(c1ccccc1)O2 (centres undefined)	nt	nt	i	i	i	nt
Cc1ccc(-n2cccc2C(=S)N=P(N(C)C)(N(C)C)N(C)C)cc1	?	?	2.2µM	i	6.3µM	i
Cc1ccc2nc(-c3ccc4c(c3)OCCO4)cc(C(=O)O)c2c1	i	i	5µM	i	i[0.365 µM]	?
CC(c1ccc(Cl)cc1)n1c(-c2ccc3ccccc3n2)n[nH]c1=S (centres undefined)	i	?	1.8µM	i	4.5µM	?
O=C1C[C@@H](O)[C@@H](O)[C@H]2[C@@H]3C(=O)N(C4CCCCC4)C(=O)[C@@H]3CC[C@H]12	nt	nt	i[10 µM]	nt	i[10 µM]	nt
Cc1cc(Cl)nc(Cl)c1C(=O)NC(=O)NCCC(C)C	?	?	i	i	i	i
CCCCC(=O)NC(c1ccc(Cl)cc1Cl)c1ccc2cccnc2c1O (centres undefined)	1.2µM	?	3.2µM	i	3.2µM	?
COc1cccc(C(=O)NNC(=O)C(=O)Nc2ccc(OC)cc2OC)c1	i	i	14.1µM	i	i	i
N#C/C(=C\c1cccnc1)c1ccccc1[N+](=O)[O-]	?	i	i	i	i	?
CC(=O)N/C(=C/c1ccccc1)c1ccccc1	?	i	nt	i	nt	?
COc1ccc(CNC(=O)NCCc2c[nH]c3ccccc23)cc1	i	i	i	i	i	?
COCCNC(=O)COc1ccc(Oc2ccccc2)cc1	i	i	?	i	i	i
CCCNc1c(NS(=O)(=O)c2ccc(C(C)(C)C)cc2)c(=O)oc2ccccc12	i	i	i	i	i	i
O=C(Sc1cccc2cccnc12)c1ccccc1Br	nt	nt	0.79µM	nt	2µM	?
COc1ccccc1-c1sc2cc3c(cc2c1C#CCO)OCO3	i	21µM	nt	?	nt	i
SMILES	SW480 rerep	MCF10A rereplic	RORgamma inh	Giardia killer	VP16 counter	BCR signal inh
CCc1nnc(NC(=O)CSc2nnc(-c3ccccc3O)o2)s1	i	i	0.112µM	i	1.12µM	?
CN(C)C(CNC(=O)c1cnc(Cl)c(Cl)c1)c1ccccc1 (centres undefined)	i	i	i	i	i	i
CC1=NN(C(=O)CSCc2ccccc2)C(O)(c2ccc(Cl)cc2)C1 (centres undefined)	i	?	10µM	i	?	?
C/C(=N\NC(=O)c1cc(C)oc1C)c1ccc2ccccc2c1	i	i	2.24µM	i	i	?
CC(C)OCCCNC(=O)c1c(N)n(/N=C/c2cccs2)c2nc3ccccc3nc12	?	8.2µM	i	i	i	i
NNc1nc2c(-c3ccc(Cl)cc3)nnn2c2ccccc12	8.2µM	5.8µM	?	i	i	?
O=C(Nc1ccccc1N1CCOCC1)C1=NN(c2c(F)c(F)cc(F)c2F)C(=O)CC1	i	i	nt	i	nt	i
O=C(c1ccc([N+](=O)[O-])o1)N1CCOCC1	i	i	16µM	?	i	i
S=c1[nH]nc(Cc2ccc(Cl)cc2)n1-c1ccc2c(c1)OCCO2	i	i	2.8µM	?	i	i
Cc1cccn2c(=O)c3cc(C(=O)NCCc4ccccc4)c(=N)n(Cc4ccco4)c3nc12	6.5µM	13µM	i	i	i	i
Cc1cc(NC(=O)/C(C#N)=C/c2ccc(-c3ccc(SC(F)F)cc3)o2)n(-c2ccccc2)n1	?	5.8µM	i	i	i	?
CC1=C([N+](=O)[O-])C(c2ccc3c(c2)OCO3)N(C)C(=O)N1C (centres undefined)	?	?	i	i	i	i
NC(=S)C(c1ccccc1)c1ncc(C(F)(F)F)cc1Cl (centres undefined)	i	i	6.3µM	i	?	i
Cc1ccc(C)c(CSCc2nc3ccccc3[nH]2)c1	i	18µM	i	i	i	?
CN(C)c1nc(N)nc(CSc2nc3cc(Cl)ccc3o2)n1	i	i	i	i	i	i
CCSC(=O)N1c2ccc(OC)cc2C=CC1C#N (centres undefined)	?	1.2µM	nt	i	nt	nt
O=C1c2cccc3c(N4CCCCC4)ccc(c23)C(=O)N1c1ccc(O)cc1	12µM	5.8µM	i	i	i	?
Nc1cc(=O)[nH]c(SCC(=O)Nc2ccc(S(=O)(=O)N3CCCC3)cc2)n1	i	i	nt	i	nt	i
CCc1nnc(NC(=O)c2ccc(S(=O)(=O)N3CCCc4ccccc43)cc2)o1	16µM	9.2µM	0.35µM	i	0.56µM	?
O=C(CSc1ccc([N+](=O)[O-])cn1)Nc1ccc2c(c1)OCO2	i	i	i	i	i	i
O=C(CCC1CCCC1)N1CCN(C(=O)c2cccnc2)CC1	i	i	i	i	i	i
O=C(NC1CC1)c1ccc(S(=O)(=O)NCC2CCCCC2)cc1	i	5.8µM	i	i	i	i
CC(/C=C/c1ccco1)=N\NC(=O)COc1ccc(C)c(C)c1	i	i	?	i	8.91µM	i
CCn1cnc2c1c(=O)n(CC(=O)NCC(C)C)c(=O)n2Cc1ccccc1	i	i	i	i	i	i
Cc1nn(C)c(C)c1CN(Cc1nc(-c2cc(F)ccc2F)oc1C)C1CC1	i	i	28µM	i	i	?
CC(NC(=O)/C(C#N)=C/c1ccc([N+](=O)[O-])o1)c1ccccc1 (centres undefined)	3.7µM	3.7µM	5µM	i	2.5µM	?
COc1ccc(C(=O)N2CCCC2(C#N)c2ccccc2)cc1[N+](=O)[O-] (centres undefined)	i	i	?	i	i	i
O=C(Nc1ccncc1)c1cc(-c2cccc(Br)c2)nc2ccccc12	i	16.4µM	nt	i	nt	?
